# In all, about 59,000 sequences were measured (the read-out: median about -0.00055, lowest 2% from about -2 on). Only a selection was taken, and the lowest values are over-represented in it overall.
# Assay: Identification of proteins required for the processing of the EWS-FLI1 nascent transcript;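 further: robust z of luciferase light less the median z of siRNAs with the same seed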
# Conditions: TC32 Ewing sarcoma NR0B1-luc vs CMV-luc (EWS-FLI1 target promoter against control promoter), 48 h; screened at 20 nM (by protocol)
# Method in brief: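 Three siRNAs per gene, each in a separate well at 20 nM, were transfected into TC32 cells bearing either reporter construct. Luminescence was measured two days on, and per-gene comparison relied on seed-corrected Z values.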
row,Sequence,seed-corrected z-score
1,UUGUUGAAAUGGAACUCCU against HOXB1,0.384
2,UAUUUGCGAAGUCAUGAGG against COPB1,-3.25
3,AAACCCUUCACAGUCUUGG against LOC388955,0.158
4,AUACUUGUACAAUCGGUGC against DIDO1,0.123
5,UAACUAGUUUUCUUGUCCC against CARD6,0.329
6,UUACCAGAUAGGAUGAUCA against OR5P2,0.365
7,UGACUGUUGCUCCACUUCC against SH2D3A,-0.425
8,UUAGGGAAAGGUCCUCCUU against ELK1P1,0.104
9,AACCGAACAAAUGAAUAUC against TIA1,-1.17
10,AUACGAUAAAUAGCAGCUG against OR2D2,-0.266
11,UCAUUUUCCUCAUAGGUGC against LAMB2,-0.564
12,UAAUGUCAAAUUUUCCUCC against P2RX7,-0.332
13,UUCUUACCAGUGUUGAUGG against KIF11,-2.21
14,UCAGGUGCAAAGCUACUGG against PARK2,-2.4
15,UCAUAAGUCAGGGUAUGCC against MPTX1,-3.31
16,UGUUGUAGAUCCAUAGUUC against KLHDC2,-4.33
17,UUUCUGUCCAGGAAAUCUC against RWDD4,-0.311
18,UUAGAUCCAUGCUAUAAGC against PMS2P12,-0.142
19,AACUGGACUGGAAUUGUUU against CXCR1,-0.419
20,UCAAUUCUGAGCUUCGGUC against SPATA13,0.999
21,UGAGGAUAAAGCGAAGAGC against VARS2,0.0595
22,UCUUUAUCAAAUCUGAGUG against FANCC,0.127

row,Sequence,seed-corrected z-score
1,UCAUGUAUUGCUGGGUGGG against LETMD1,-2.04
2,UGGUUGUUUAAGUCGACUG against USP33,-2.43
3,UCACAUGCAUCAAUUUUCG against NDUFB5,0.331
4,UACGUUUGCUUUGCGCUCG against NR0B1,-0.672
5,UAGAAUGUCAGUUGGUUCC against MID1IP1,0.366
6,AUAUGUUCGACUAUCAUGG against KATNBL1,-3.24
7,UUUCAGAUAAGCACGAAGC against EIF3M,1.89
8,ACCAGUAUAACCCAGAGUC against FCGR1A,0.036
9,UUCGUGGGUAGCCAUGACC against F8A2,0.752
10,UACUCUCACAGCUUGCACC against KCTD18,-0.258
11,AUGGUGGUAAUUACGCUGC against SLCO5A1,-0.993
12,UUUCGUAUUCUGAGGACCG against DLGAP5,0.243
13,UAACCUCUGGGUCACAUGC against ACIN1,0.0177
14,AUGGAGACAAGUUACCUGU against DCX,-1.34
15,UAUCAUCCAAAACUGUAUC against ASNSD1,0.0108
16,UCUACCAACAGCAAGAUAC against PLEKHG4B,-0.565
17,UUUGCUAUCAGGGAACAUC against SPRR2B,-0.452
18,AAAUGAUUUAUAUCCCUGG against ABCC6P1,-14.5
19,UAGGUAGAAGUGAUUGUUC against ZFAND4,0.956
20,UCGGAUACGGGUGUGAUAC against SNX32,0.403
21,AUCUCUUUUAUCAGGGUUG against VEGFB,-2.11
22,AAUGUGCUUAGCGCAGGUG against LINC01530,0.0903

row,Sequence,seed-corrected z-score
1,AGAGUUUCUGGUAUAGACC against TAS2R38,-2.98
2,AACCGUUCAUCCUUCGUGC against KLHL6,-0.163
3,UCUGCAACAAGAUCAACAG against POP5,0.345
4,UGAAUUUCUCGAAUCUGUG against SF3B1,-4.69
5,AAUCUCUCGGUUUCGAUUC against HYKK,1.15
6,UUUGAUAUUCAUAACGAUC against N4BP2L2,0.28
7,AUCCGGAACCUGUAGAUCG against CCDC130,-0.0498
8,UGCUCGAAAACAACCUUCU against TPI1,0.853
9,UGAGCAAGGUCUCCAAUCC against SH3RF3,-0.33
10,UUUGCAAUGACACGAAGCC against APOL4,0.249
11,UCCAUGAGCGCAAUCAUGC against CAPN3,0.116
12,UUGUAUUCCACAGAAGUAA against SLC25A41,0.115
13,UUACAUCCAAUUGUAAAGG against C5orf22,-2.74
14,AAAGCUGGAAUAAAUAGUC against DLX5,-0.397
15,AAUUCGAUUAGAGAGUGUC against SENP5,0.00396
16,UCUGGAUCGAGGAAGCGAG against GNLY,-2.28
17,AAGAUAAUAAAAACGUAGG against SLC2A14,0.0262
18,AGAGAUACAAGGUUUGAUC against ARG2,-0.0393
19,UGAUAGAUGAAUAUCAUCC against KIAA0232,-0.728
20,UUUCAUCUGAAGACAGGAC against DDIT3,-1.09
21,AACCGUUUCAUAAACUCCC against MCMBP,0.188
22,AAUUCCAAAACCAAUGUGC against MS4A12,0.147

row,Sequence,seed-corrected z-score
1,UACUGUCCCAAUGGUCAGC against EZH2,-2.1
2,AACCUGGUAAGUCUCGAUG against PPP2R2B,-0.459
3,UUAGGUAAUACACUAUUUG against THAP2,0.091
4,UGACGUAUAUCAAUGCUCC against RRAGC,-0.322
5,UAGGAACCAGAAAUAAUCC against ATP8A2,-0.455
6,ACUAGAAUCAAUAAGGAUG against TMEM243,-0.708
7,UGGGUAUUUGAUCUUGUCG against LZTR1,-1.37
8,UUUCGGUACUCGGUUAACC against EIF3FP3,0.962
9,UUCCUUCUCGUCGUCGUAG against SERPINH1,-0.218
10,AACUCUAUUCAUGAGCUCG against ANGPTL5,0.0468
11,UCUGCGGAAACUUUGGUGG against CDH11,-0.023
12,UGUGGUCAAAGAGGAGAUG against SH3TC2,-2.8
13,UGUGCAACUGGUCUUGUGC against BBS4,0.33
14,UAUGGGUUCAUCAGGCUCA against SH2D2A,-3.05
15,UUGCAAUUGAAUUCACAGC against SRI,-0.0706
16,UAACUUUUCCCUUAUUCAG against FAM90A3P,0.873
17,UGAACAUUGAGUAACGAAC against ORAOV1,0.0373
18,UUCCUAAUAAACCCAGCGC against SOWAHD,-0.0823
19,UAAGGAUAUUUGCUAAGGC against HMGCLL1,-0.796
20,UGCUUUAUUAUUAAUGGAC against PABPC3,-0.79
21,AUAGGCAGCAGUGCACUCG against 5-Sep,-1.81
22,UUUGGUAUCUCCGACCACC against UCP2,0.898

row,Sequence,seed-corrected z-score
1,UCAGAUUUCAGACCGCCCA against LINC00668,0.167
2,CUAUAGAUGAAGUAGGUGC against EDA,1.41
3,UCGGAAUAAAUUGAGCUGC against API5,-16.5
4,UCUGAUCUCACGGAUGAAG against RASEF,0.117
5,UUUACGUCCAAAGUAGCAC against SEC23B,-0.0983
6,AAUACCUCAACAUUGAUCC against LILRA6,0.22
7,UUACAAAGAAGCACGUUCA against HOXB8,0.191
8,AAAAGUAUCAGCAGAAGUC against GPR156,-0.243
9,UAUAUCAUCAAGCGUAACC against TCF20,-1.21
10,UGUGGAUGCGGCGAUGUUC against ZNF574,0.836
11,AAUGUUGUUCUGUUUGUCC against FAM122C,-1.09
12,UUUUUAAUGCCUUAUAGUC against TTLL13P,1.17
13,UCCUGGAGCACAUCAGUGC against ASPRV1,0.0418
14,UUGUUUUCACUUCCAAUGC against FCAMR,-0.0643
15,UUUGUUCAAGGUUAAUCCC against LRRC27,0.333
16,UAUGUCGUCUUGGAGAUCG against SNRNP27,-0.0915
17,AAAGGUGCAGAAGUUCUGU against LOC646484,-1.37
18,UCAUCUUCUCCAACUUUUC against GINS2,0.362
19,UCAUCUUCUUCCGUUGCCG against PPP1R1A,0.273
20,UUCCCGUAAACUUUCUCGC against KLF13,0.162
21,UUCUAUGAAAUCGUAAGGC against ME2,-0.054
22,AUGUUUCCCAUAACAGUGG against OR4D2,-3.19

row,Sequence,seed-corrected z-score
1,UCUUUUAACGACCUCCUGC against SLC35D3,0.495
2,UUCCAGGUCACCAACCACC against IFITM5,-0.607
3,UCUAAUCCAAGUUCUACUG against AKAP5,-0.304
4,UCUGUUUCAUUUACUUUGC against PRSS44,0.238
5,UAAACAAUACGUCAGUGCC against OR51T1,-0.809
6,UCAGAAGUAACAGCAGAUC against FANCG,0.307
7,UUUUAUUCCCUGUAUCAUG against ZNF619,-2.89
8,AAUCUGCUUCUUUAAGUCG against RBBP6,-2.31
9,AGCUGUUCAAUGUCAAAGC against INMT,-4.2
10,UCAGGAUCAAGCAUGUUCC against LOC645177,-0.115
11,AUAUGUGCAGUCUUCUCCC against LINC00200,-0.44
12,AUCUGUCUGAGUGCAAAUC against HIPK1,-0.0595
13,UUUGGUGCAAAAACCGUGU against WTIP,-2
14,AAUCUUCGUAAGACUAUCC against C9orf50,-2.07
15,UCUGUUGCUGCCUAAACUC against TMEM198B,0.298
16,UCAUAGUCCGCGAUCACCU against EDF1,-0.388
17,AAAGUUGCAGUUGGUCUCC against ZACN,-3.49
18,UCUACUGUCAUUGAGACCA against SNRPB,-2.67
19,AAACGAUCAUGGUCUCUGC against COPA,-3.42
20,UCGGUAACAAAAAUUAGUG against RNF217,0.42
21,UGCGUGUCUUCUUUAACCU against FAM174B,-0.0387
22,UGGAUUAGCAUGACAGACC against COPB1,-2.98

# From PubChem BioAssay AID1159506 (National Center for Advancing Translational Sciences (NCATS), 2015)
